{
  "source": "PubChem BioAssay (NCI)",
  "note": "Several values for one entry are separate records, joined by “and”; a condition that tells them apart may be missing. Equal entries are not always repeated. The panel holds about 83,000 compounds, 20% with a hit somewhere; the sample as a whole holds those more often.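 96-well plates, one dose, 48 hours. Percent growth reported; active if below 10.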 A number with no mark means an inactive call. Activity calls are given as the source filed them.",
  "data": [
    {"system": "MDA-MB-468 breast", "test": "NCI-60 one-dose screen, 48 h (100 = growth as untreated, 0 = no growth, -100 = all killed)", "details": "10 µM unless noted", "values": [
      {"smiles": "O=Nc1c(O)ccc2ccccc12", "growth": "78.9% and 81.4%"},
      {"smiles": "COc1cc(-c2nn(-c3cccc(NC(=O)CCN4CCN(Cc5ccccc5)CC4)c3)cc2-c2ccncc2)ccc1Cl", "growth": "1.17% (active)"},
      {"smiles": "CCOc1ncc([N+](=O)[O-])c(OCC)n1", "growth": "115%"},
      {"smiles": "CCN(CC)Cc1cc(Nc2cc(C(F)(F)F)c(C#N)c3nc4ccccc4n23)ccc1O", "growth": "-0.969% (active)"},
      {"smiles": "CCN1C(=O)N(CC)C2C1NC(=S)N2/N=C/C=C/c1cccs1", "note": "(centres undefined)", "growth": "7.59% (active)"},
      {"smiles": "NC1=C(Br)C(=O)c2ncccc2C1=O", "growth": "-14.8% (active)"},
      {"smiles": "Cc1ccc(C(=O)Nc2ccc(Cl)cc2C(=O)NCc2ccccc2)cc1", "growth": "83%"},
      {"smiles": "Cc1ccc(NCCN2CCCCC2)c2c(=O)c3ccccc3sc12", "growth": "11.1%"},
      {"smiles": "N#Cc1ccc(C(=O)CSc2nc(Nc3ccc(S(N)(=O)=O)cc3)c3ccccc3n2)cc1", "growth": "105%"},
      {"smiles": "CCN1C(=O)N(c2ccccc2)C2NN=c3s/c(=C4\\C(=O)N(C(C)C)c5ccccc54)c(=O)n3C21", "note": "(centres undefined)", "growth": "21.4%"},
      {"smiles": "CCN1C(=O)N(c2ccccc2)C2NC(=S)N(/N=C/C=C/c3ccccc3OC)C21", "note": "(centres undefined)", "growth": "2.35% (active)"},
      {"smiles": "CC1(C)COB(OCC(C)(C)COB2OCC(C)(C)CO2)OC1", "growth": "114%"},
      {"smiles": "CCCCCCCCCCCCNC(=O)N[C@H](C(=O)N[C@H]1/C=C/OCCNC(=O)/C=C/[C@H](C(C)C)NC1=O)C(C)C", "growth": "15.5%"},
      {"smiles": "O=C1NC(=O)C(CSc2ccccc2)(c2ccccc2)N1", "note": "(centres undefined)", "growth": "105%"},
      {"smiles": "C/C(=N\\Nc1cc(C)nc2ccc(Br)cc12)c1ccc([N+](=O)[O-])cc1", "growth": "51.5%"},
      {"smiles": "CCCCCCNC(=O)Oc1ccc(/C(=C(\\C)c2ccccc2)c2ccc(OCCN3CCCCC3)cc2)cc1", "growth": "64.2%"},
      {"smiles": "Cc1cc(C(=O)O)c(N)c(C)n1", "growth": "120%"},
      {"smiles": "CCN1C(=S)N(c2ccccc2)C2C1NN=c1s/c(=C3\\C(=O)N(C(C)C)c4ccccc43)c(=O)n12", "note": "(centres undefined)", "growth": "94.5%"},
      {"smiles": "O=C(CSSCC(=O)c1ccc(Cl)cc1)c1ccc(Cl)cc1", "growth": "74.8%"},
      {"smiles": "N#CCC1=NC(c2cccs2)=Nc2ccccc2S1", "growth": "82.2%"},
      {"smiles": "Cc1ccc(-c2cc(-c3ccc(N(C)C)cc3)n3c(n2)nc2ccccc23)cc1", "growth": "-0.434% (active)"},
      {"smiles": "COc1cccc(/C=C/C(=O)c2sc(Nc3ccc(O)cc3)nc2C)c1", "growth": "97.2%"},
      {"smiles": "Cc1nc2ccc(Nc3nc(Cl)nc(N4CCOCC4)n3)cc2n1Cc1ccccc1", "growth": "62.2%"},
      {"smiles": "COc1ccc(C2=C(Nc3ccc(C(=O)Nc4ccccc4)cc3)C(=O)N(C)C2=O)cc1", "growth": "88.1%"},
      {"smiles": "COc1cccc(-c2nn(C)c3sc(C(=O)NCCN4CCN(c5ccccc5F)CC4)cc23)c1", "growth": "45.9%"},
      {"smiles": "CC(C)C1=NOC(=O)C1=Cc1cn(-c2ccco2)nc1-c1ccccc1", "growth": "54%"},
      {"smiles": "CCCCC1(CC)COC(CCC)OC1", "note": "(centres undefined)", "growth": "99.7%"},
      {"smiles": "CC(C)(C)c1cc(C(=O)Nc2ccc(C(=O)NCCN)cc2)cc(C(C)(C)C)c1", "growth": "-39.5% (active)"},
      {"smiles": "COc1ccc(CNc2c3ccccc3nc3ccccc23)cc1F", "growth": "-18.7% (active)"},
      {"smiles": "COc1cc2c(c(OC)c1OC)C(=O)CC(c1cccc(NC(=O)c3ccc(C#N)cc3)c1)O2", "note": "(centres undefined)", "growth": "48.8%"},
      {"smiles": "COc1cc(C2C(C#N)=C(N)OC3=C2C(=O)c2ccccc2C3=O)cc(OC)c1O", "note": "(centres undefined)", "growth": "106%"},
      {"smiles": "c1ccc(-c2ccc(-c3nc4ccccc4[nH]3)cc2)cc1", "growth": "87%"},
      {"smiles": "Nc1nc(Cn2c(-c3nonc3N)nc3ccccc32)nc(N2CCCCC2)n1", "growth": "72.8%"},
      {"smiles": "CC(=O)NCC(=O)Nc1ccc(-c2nnc3ccccn23)nc1.CC(=O)NCC(=O)Nc1ccc(-c2nnc3ccccn23)nc1.[Pt+2]", "growth": "116%"},
      {"smiles": "O=C(NCCOCCOCCNc1cccc2c1C(=O)N(C1CCCNC1=O)C2=O)c1cc2c(o1)C(=O)c1ccccc1C2=O", "note": "(centres undefined)", "growth": "-36.6% (active)"},
      {"smiles": "Cc1ccccc1N=C(N)Nc1ccccc1C", "note": "(tested in a mixture with another compound)", "growth": "87.1%"},
      {"smiles": "CCc1c(Nc2ccc(C)cc2)[nH]c(N)nc1=S", "growth": "97.3%"},
      {"smiles": "COCCOCCOCc1n(Cc2ccc3ccccc3c2)c2ccccc2[n+]1Cc1ccc2ccccc2c1", "growth": "-20.6% (active)"},
      {"smiles": "COc1ccc(-c2c3c(nn2-c2ccc(N)cc2)CCc2cnoc2-3)cc1OC", "growth": "92.8%"}
    ]}
  ]
}
